Measured values reported in PubChem BioAssay AID1159580 (chemical genetic matrix, 2015).
The whole screen tested about 5,500 compounds, of which about 2,000 (36%) were called active. Roughly 18% stayed inconclusive and do not appear here. Rule as the data show it: active = normalized growth mostly below about 0.91 (no sharp cut-off); inconclusive = no clear call, values can overlap the other calls; inactive = mostly above about 0.92. Some of the results follow.

Test: chemical genetic growth profiling, strain panel (AID 1159580);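 also: tested at 20 µM; growth read once vehicle control cultures reached saturation at 30 °C; 1 = growth at the plate median or of vehicle wells; lower values mean less growth of the strain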
Conditions: growth OD

Measured: normalized growth

O=C(O)c1cc(=O)c2c(OCC(O)COc3cccc4oc(C(=O)O)cc(=O)c34)cccc2o1
inactive: S. cerevisiae deletion strains, locus YKL009W, strain mrt4, active compounds read low 1.01 | S. cerevisiae deletion strains, locus YKL068W, active compounds read low 1.01 | S. cerevisiae deletion strains, locus YKL085W, strain MDH1 (second series), active compounds read low 1.03 | S. cerevisiae deletion strains, locus YKL085W, strain MDH1, active compounds read low 1.03 | S. cerevisiae deletion strains, locus YKL160W, strain elf1, active compounds read low 0.972 | S. cerevisiae deletion strains, locus YKL190W, strain CNB1, active compounds read low 1 | S. cerevisiae deletion strains, locus YKR001C, strain vps1, active compounds read low 1.02 | S. cerevisiae deletion strains, locus YKR026C, strain gcn3, active compounds read low 0.968 | S. cerevisiae deletion strains, locus YKR091W, strain srl3, active compounds read low 0.983 | S. cerevisiae deletion strains, locus YLL001W, strain dnm1, active compounds read low 0.935 | S. cerevisiae deletion strains, locus YLL026W, active compounds read low 0.991 | S. cerevisiae deletion strains, locus YLL041C, strain sdh2, active compounds read low 0.973 | S. cerevisiae deletion strains, locus YLR027C, strain aat2, active compounds read low 0.983 | S. cerevisiae deletion strains, locus YLR039C, strain RIC1, active compounds read low 1 | S. cerevisiae deletion strains, locus YLR058C, strain SHM2, active compounds read low 1.01 | S. cerevisiae deletion strains, locus YLR102C, strain apc9, active compounds read low 1.02 | S. cerevisiae deletion strains, locus YLR113W, strain HOG1, active compounds read low 0.998 | S. cerevisiae deletion strains, locus YLR221C, strain rsa3, active compounds read low 1.02 | S. cerevisiae deletion strains, locus YLR258W, strain gsy2, active compounds read low 0.983 | S. cerevisiae deletion strains, locus YLR262C, strain YPT6 (second series), active compounds read low 0.933 | S. cerevisiae deletion strains, locus YLR262C, strain YPT6, active compounds read low 1.05 | S. cerevisiae deletion strains, locus YLR268W, strain sec22, active compounds read low 1.04 | S. cerevisiae deletion strains, locus YLR320W, strain mms22, active compounds read low 0.985 | S. cerevisiae deletion strains, locus YLR330W, strain CHS5, active compounds read low 1.01 | S. cerevisiae deletion strains, locus YLR342W, strain FKS1 (second series), active compounds read low 1.01 | S. cerevisiae deletion strains, locus YLR342W, strain FKS1, active compounds read low 0.95 | S. cerevisiae deletion strains, locus YLR357W, strain rsc2, active compounds read low 1.01 | S. cerevisiae deletion strains, locus YLR370C, strain arc18, active compounds read low 0.974 | S. cerevisiae deletion strains, locus YLR371W, strain rom2, active compounds read low 1.02 | S. cerevisiae deletion strains, locus YLR384C, strain iki3, active compounds read low 0.961 | S. cerevisiae deletion strains, locus YLR418C, strain cdc73, active compounds read low 1.02 | S. cerevisiae deletion strains, locus YML016C, strain PPZ1, active compounds read low 1.01 | S. cerevisiae deletion strains, locus YML032C, strain rad52, active compounds read low 1.02 | S. cerevisiae deletion strains, locus YML120C, strain ndi1, active compounds read low 0.966 | S. cerevisiae deletion strains, locus YML124C, strain tub3, active compounds read low 1.01 | S. cerevisiae deletion strains, locus YMR058W, strain fet3, active compounds read low 0.967 | S. cerevisiae deletion strains, locus YMR078C, strain ctf18, active compounds read low 1.04 | S. cerevisiae deletion strains, locus YMR125W, strain sto1, active compounds read low 0.99 | S. cerevisiae deletion strains, locus YMR129W, active compounds read low 0.975 | S. cerevisiae deletion strains, locus YMR205C, strain PFK2, active compounds read low 0.982 | S. cerevisiae deletion strains, locus YMR223W, strain ubp8, active compounds read low 1.03 | S. cerevisiae deletion strains, locus YMR231W, strain pep5, active compounds read low 0.971 | S. cerevisiae deletion strains, locus YMR307W, strain GAS1, active compounds read low 1.09 | S. cerevisiae deletion strains, locus YNL067W, strain RPL9B, active compounds read low 1.01 | S. cerevisiae deletion strains, locus YNL071W, strain lat1, active compounds read low 0.989 | S. cerevisiae deletion strains, locus YNL128W, strain TEP1, active compounds read low 1.02 | S. cerevisiae deletion strains, locus YNL183C, strain NPR1, active compounds read low 0.952 | S. cerevisiae deletion strains, locus YNL209W, strain ssb2, active compounds read low 1.01 | S. cerevisiae deletion strains, locus YNL233W, strain BNI4, active compounds read low 1.02 | S. cerevisiae deletion strains, locus YNL248C, strain rpa49, active compounds read low 1 | S. cerevisiae deletion strains, locus YNL250W, strain rad50, active compounds read low 1.07 | S. cerevisiae deletion strains, locus YNL271C, strain bni1, active compounds read low 1.03 | S. cerevisiae deletion strains, locus YNL298W, strain CLA4, active compounds read low 1.01 | S. cerevisiae deletion strains, locus YNL307C, strain MCK1, active compounds read low 1.02 | S. cerevisiae deletion strains, locus YNL322C, strain KRE1 (second series), active compounds read low 0.953 | S. cerevisiae deletion strains, locus YNL322C, strain KRE1, active compounds read low 1.01 | S. cerevisiae deletion strains, locus YNR049C, strain mso1, active compounds read low 0.967 | S. cerevisiae deletion strains, locus YNR052C, strain pop2, active compounds read low 1.01 | S. cerevisiae deletion strains, locus YOL006C, strain TOP1, active compounds read low 1.01 | S. cerevisiae deletion strains, locus YOL012C, strain htz1 0.937 | S. cerevisiae deletion strains, locus YOL147C, strain pex11, active compounds read low 1.03 | S. cerevisiae deletion strains, locus YOR001W, strain rrp6, active compounds read low 0.936 | S. cerevisiae deletion strains, locus YOR061W, strain CKA2, active compounds read low 1.01 | S. cerevisiae deletion strains, locus YOR069W, strain VPS5, active compounds read low 1.01 | S. cerevisiae deletion strains, locus YOR070C, strain gyp1, active compounds read low 0.987 | S. cerevisiae deletion strains, locus YOR080W, strain dia2, active compounds read low 0.968 | S. cerevisiae deletion strains, locus YOR083W, strain WHI5, active compounds read low 0.961 | S. cerevisiae deletion strains, locus YOR106W, strain vam3, active compounds read low 0.957 | S. cerevisiae deletion strains, locus YOR136W, strain idh2, active compounds read low 1.03 | S. cerevisiae deletion strains, locus YOR144C, strain elg1, active compounds read low 1.02 | S. cerevisiae deletion strains, locus YOR184W, strain ser1, active compounds read low 1.03 | S. cerevisiae deletion strains, locus YOR231W, strain MKK1, active compounds read low 1 | S. cerevisiae deletion strains, locus YOR265W, strain rbl2, active compounds read low 0.984 | S. cerevisiae deletion strains, locus YOR270C, strain vph1, active compounds read low 0.946 | S. cerevisiae deletion strains, locus YOR290C, strain snf2, active compounds read low 1.02 | S. cerevisiae deletion strains, locus YOR316C, strain cot1, active compounds read low 1.03 | S. cerevisiae deletion strains, locus YPL051W, strain arl3, active compounds read low 0.99 | S. cerevisiae deletion strains, locus YPL055C, strain LGE1, active compounds read low 1.01 | S. cerevisiae deletion strains, locus YPL078C, strain atp4, active compounds read low 0.933 | S. cerevisiae deletion strains, locus YPL106C, strain sse1, active compounds read low 1 | S. cerevisiae deletion strains, locus YPL240C, strain hsp82, active compounds read low 1 | S. cerevisiae deletion strains, locus YPL241C, strain CIN2, active compounds read low 1.01 | S. cerevisiae deletion strains, locus YPL256C, strain CLN2, active compounds read low 1 | S. cerevisiae deletion strains, locus YPR119W, strain clb2, active compounds read low 1.03 | S. cerevisiae deletion strains, locus YPR141C, strain kar3, active compounds read low 1.03 | S. cerevisiae deletion strains, locus YPR163C, strain tif3, active compounds read low 1.02 | S. cerevisiae deletion strains, locus YPR167C, strain met16, active compounds read low 1.03 | S. cerevisiae deletion strains, strain wtn01, active compounds read low 0.999 | S. cerevisiae strains, strain wild type, active compounds read low 1.01
